# Where a name gives a salt, the structure may show the parent alone.
# System: MDA-MB-468
# Experiment: phospho-S6 immunofluorescence (DAPI-normalised), per-plate z-score; higher = higher phospho-S6 signal (less pathway suppression)
# Details: 24 h
# Procedure: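 GPCR-targeted compound library (MedChemExpress HY-L006) tested on MDA-MB-468 PTEN-null TNBC cells in 384-well plates at 0.1, 1 or 10 uM, combined with vehicle, GDC0941 450 nM or lapatinib 1 uM, for 24 h. Phospho-S6 (S240/244) immunofluorescence normalised to DAPI and expressed as a per-plate z-score; values are the mean of biological triplicates.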
Compound,phospho-S6 immunofluorescence (z-score) (co-treatment: GDC0941 450 nM),phospho-S6 immunofluorescence (z-score) (co-treatment: lapatinib 1 uM),phospho-S6 immunofluorescence (z-score) (co-treatment: vehicle)
COc1ccc2c(c1)[C@]13CCCC[C@@H]1[C@H](C2)N(C)CC3 [Dextromethorphan (hydrobromide hydrate)] (compound 10 µM),-0.24,-0.31,0.42
C[N+]1(C)CCCC(OC(=O)C(O)(c2ccccc2)c2ccccc2)C1 (centres undefined) [Mepenzolate (Bromide)] (compound 10 µM),-0.25,-0.12,-0.02
CCC1(c2cccc(O)c2)CCCCN(C)C1 (centres undefined) [Meptazinol (hydrochloride)] (compound 10 µM),0.48,0.25,0.11
Oc1ccc2c3c1O[C@H]1c4[nH]c5ccccc5c4C[C@@]4(O)[C@@H](C2)N(CC2CC2)CC[C@]314 [Naltrindole (hydrochloride)] (compound 10 µM),-1.12,-5.41,-1.21
COc1ccc(C(=O)c2c(C)n(CCN3CCOCC3)c3cc(I)ccc23)cc1 (compound 10 µM),-3.18,-1.01,-3.47
CN1CCC2=C(C1)c1ccccc1Cc1ccccc12 [Setiptiline (maleate)] (compound 10 µM),-0.68,-1.28,-1.11
CC(C)C[C@H](NC(=O)[C@H](Cc1ccccc1)NC(=O)CNC(=O)[C@@H](C)NC(=O)[C@@H](N)Cc1ccc(O)cc1)C(=O)O [[D-Ala2]leucine-enkephalin] (compound 10 µM),-0.29,0.01,1.34
CN1[C@@H]2C[C@@H](OC(=O)[C@H](CO)c3ccccc3)C[C@H]1[C@@H]1O[C@@H]12 [Scopolamine (hydrobromide)] (compound 10 µM),-1.4,-0.16,0.68
C[N+]1(C)[C@@H]2C[C@@H](OC(=O)[C@H](CO)c3ccccc3)C[C@H]1[C@@H]1O[C@@H]12 [Methscopolamine (bromide)] (compound 10 µM),0.05,0.43,0.6
COc1cc2c3c(c1OC)-c1ccccc1C[C@H]3N(C)CC2 [Nuciferine] (compound 10 µM),0.21,-0.74,0
Cc1ccc2c(c1)C1(CCN(CCc3nc(-c4ccccc4)oc3C)CC1)OC(=O)N2 (compound 10 µM),0.56,0.85,0.89
CNCC(=O)c1ccc(O)c(O)c1 [Adrenalone (hydrochloride)] (compound 10 µM),0.18,1.2,0.39
COc1ccc2c(c1)[nH]c1c(C)nccc12 [Harmine] (compound 10 µM),-0.75,-1.57,-1.55
CCN(CC)C(=O)c1ccc(C2=CC3(CCNCC3)Oc3cccc(O)c32)cc1 (compound 10 µM),0.32,-0.78,0.88
C[C@@H]1CN(Cc2ccc(F)cc2)CCN1C(=O)COc1ccc(Cl)cc1NC(N)=O (compound 10 µM),-3.5,-6.96,-8.26
NCC(O)c1ccc(O)cc1 (centres undefined) [Octopamine (hydrochloride)] (compound 10 µM),0.26,0.86,1.09
CC(C)(C)NCC(O)c1cc(Cl)c(N)c(Cl)c1 (centres undefined) [Clenbuterol (hydrochloride)] (compound 10 µM),1.42,1.64,0.37
CSCC[C@H](NC(=O)[C@H](Cc1ccccc1)NC(=O)CNC(=O)CNC(=O)[C@@H](N)Cc1ccc(O)cc1)C(=O)O (compound 10 µM),-0.41,-0.12,-0.05
O=C1Nc2ccccc2C2(CCN(CCc3ccc(C(F)(F)F)cc3)CC2)O1 (compound 10 µM),-3.3,-4.41,-4.38
CC(C)[C@@H](CN1CC[C@@](C)(c2cccc(O)c2)[C@@H](C)C1)NC(=O)[C@H]1Cc2ccc(O)cc2CN1 [JDTic (dihydrochloride)] (compound 10 µM),0.26,-2.5,0.81
COc1ccc2[nH]cc(C3=CCNCC3)c2c1 (compound 10 µM),-0.19,-2.58,-0.11
CN1CCC2=C(C1)c1ccccc1Cc1ccccc12 [Setiptiline] (compound 10 µM),-0.28,-1.52,-0.24
N[C@]1(C(=O)O)CC[C@H](C(=O)O)C1 [trans-ACPD] (compound 10 µM),0.3,0.1,-0.68
